Assay outcomes deposited in PubChem by several laboratories.
MPTP block = inhibitors of mitochondrial permeability transition pore; isolated mouse mitochondria, Ca2+ swelling absorbance, 30 min; inhibition, % at 10 µM; hit rate 1.4% among 360,000; AID 602449;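 active = inhibition of 50% or more, scaled per plate between neutral and stimulator controls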;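 also: 0% = DMSO wells given calcium and 100% = 1 mM EGTA wells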
DSG3 Ab inh = human desmoglein-3 autoantibody binding inhibition; binding (percent of control), % at 10 µM; AID 588358; hit rate 0.48% among 310,000; DSG3-coupled beads, scFv-anti-DSG3-GFP binding, flow cytometry; stronger effect = lower value; P32926;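 active = binding more than 3 SD below its plate's average and above zero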;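 also: hits lower antibody fragment binding to DSG3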
ADAM17 inh = ADAM17 inhibition, QFRET primary screen; hit rate 0.83% among 370,000; P78536; AID 720648; inhibition, % at 6.95 µM; recombinant ADAM17, EDANS/DABCYL FRET peptide cleavage;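 active = inhibition above the mean of compounds lying between control limits plus 3 SD, set per campaign, cut at about 8.5% in these data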;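 also: 0% = DMSO-only wells as the low control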
KLK7 zymogen act = activators of human kallikrein-7 zymogen; P49862; activation, % at 7 µM; purified proKLK7, EDANS-DABCYL substrate fluorescence; 100% is mature enzyme control, 0% vehicle; hit rate 0.9% among 370,000;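 active = activation above the mean of all tested compounds plus 3 SD, computed per campaign excluding outliers beyond control limits, cut at about 13% in these data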
rCAG RNA binder = r(CAG) repeat RNA binding | TO-PRO-1 dye displacement fluorescence | inhibition, % at 3 µM | hit rate 1.3% among 370,000 | AID 651821;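 active = inhibition above the plate cutoff, the mean of all test compounds on that plate plus 3 SD, cut at about 35% in these data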;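 also: 0% = DMSO alone and 100% = 100 µM mitoxantrone as full dye displacement; higher means more dye released from RNA so lower well fluorescence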
ADAM10 inh = ADAM10 inhibition, QFRET primary screen; O14672; recombinant ADAM10, EDANS/DABCYL FRET peptide cleavage, 3 h; inhibition, % at 7 µM; hit rate 0.62% among 370,000;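 active = inhibition above a per-campaign cutoff equal to the mean of compounds falling between control-based bounds plus 3 SD, cut at about 20% in these data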;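 also: 0% = DMSO wells while the 100% control is not disclosed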
Target sequence (O14672 214-748 limits assumed): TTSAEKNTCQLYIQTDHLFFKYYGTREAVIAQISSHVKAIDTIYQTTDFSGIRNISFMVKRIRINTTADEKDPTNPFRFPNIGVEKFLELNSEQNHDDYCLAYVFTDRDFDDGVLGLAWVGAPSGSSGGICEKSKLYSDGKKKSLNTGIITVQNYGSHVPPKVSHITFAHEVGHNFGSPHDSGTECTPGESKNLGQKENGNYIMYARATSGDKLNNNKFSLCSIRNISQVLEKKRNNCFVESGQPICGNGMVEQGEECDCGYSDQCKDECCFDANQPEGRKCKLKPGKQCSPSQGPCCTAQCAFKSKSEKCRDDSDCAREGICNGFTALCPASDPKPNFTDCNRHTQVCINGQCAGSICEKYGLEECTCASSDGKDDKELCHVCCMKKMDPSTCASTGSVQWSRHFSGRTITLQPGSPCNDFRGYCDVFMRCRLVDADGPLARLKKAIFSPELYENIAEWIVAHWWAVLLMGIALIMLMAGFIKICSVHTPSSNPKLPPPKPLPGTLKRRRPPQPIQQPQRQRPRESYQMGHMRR
Rh123 counter = Rhodamine 123 counter-screen of mitochondrial pore hits; AID 624504; hit rate 78% among 5,000; isolated mitochondria, membrane potential, Rhodamine 123 fluorescence; inhibition, % at 10 µM; shares compounds with MPTP block; in the data active = inhibition above about 22%;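 also: 0% = DMSO vehicle and 100% = positive control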
MPTP swell DR = dose response confirmation of mitochondrial permeability transition pore inhibitors; isolated mitochondria swelling, absorbance; hit rate 58% among 780; IC50, µM; shares compounds with MPTP block; in the data active = IC50 below about 20 µM
MPTP cs DR = counter-screen for mitochondrial permeability transition pore inhibitors, dose response | shares compounds with MPTP block | isolated mitochondria counterscreen, fluorescence read-out | IC50, µM | hit rate 49% among 780 | AID 651564; in the data active = IC50 below about 80 µM
* marks the source's active call; other numbers are inactive results; i = inactive; / = no result shown. Hits are enriched below; roughly 4.7% of the tested compounds scored in any of these assays.

SMILES	MPTP block	DSG3 Ab inh	ADAM17 inh	KLK7 zymogen act	rCAG RNA binder	ADAM10 inh	Rh123 counter	others
COc1ccc(-c2nc3ccc([N+](=O)[O-])cc3[nH]2)cc1	58*	/	3	0	7	3	53*
C#CCN(C[C@@H]1[C@@H](OC(=O)NCc2ccc(OC)c(OC)c2)[C@@H](OC(=O)NCc2ccc(OC)c(OC)c2)Cn2c(=O)ccc(=O)n21)S(=O)(=O)c1ccc(C)cc1	0	/	2	1	15	17	/
COc1ccc(NC(=S)Nc2cccc([N+](=O)[O-])c2)cc1	85*	/	-1	0	2	3	87*
Nc1nc(NCCN2CCOCC2)nc(NCc2ccccc2)c1[N+](=O)[O-]	-2	/	0	0	-3	-1	/
COc1ccc(S(=O)(=O)N2CCN(C(=O)c3ccccc3Cc3ccccc3)CC2)cc1OC	0	100	6	0	2	3	/
O=C(Nc1ccccc1NC(=O)c1c(F)c(F)c(F)c(F)c1F)c1c(F)c(F)c(F)c(F)c1F	93*	104	-4	0	-1	-5	95*
CCCCNCCOCCOc1ccccc1-c1ccccc1	83*	102	-4	1	4	-5	-4	MPTP swell DR=i;MPTP cs DR=>80
CCCCCCCCN1C(=O)[C@@H](CC(=O)NCc2cccs2)C[C@@]2(C(=O)OC)C1=C[C@H](C1CCCC1)O[C@@H]2C	/	/	-4	0	2	-6	/
Cc1ccc(C(OCC(O)CNC(C)c2ccccc2)c2ccccc2)cc1 (stereo not drawn)	80*	113	0	0	-3	9	-1	MPTP swell DR=7.1*;MPTP cs DR=23*
Cc1ccc2c(=O)cc(C(=O)NCc3ccccc3)oc2c1C	0	93	-2	0	-3	-2	/
COc1ccc(CNC(=S)Nc2cccc(Cl)c2)cc1	75*	105	4	0	2	3	100*
COc1ccc(/C=C2\Oc3cc(OCC(=O)N4CCC(C(=O)O)CC4)ccc3C2=O)c(OC)c1	-2	97	/	/	/	/	/
CCCCCCN1CCS(=O)(=O)N(Cc2ccc(OC)cc2)C(C(=O)OC)C1 (stereo not drawn)	/	/	-5	0	-1	-8	/
O=C(CN(C(=O)c1ccc(Cl)cc1)C1CCCCC1)Nc1ccc(Cl)c([N+](=O)[O-])c1	64*	91	-3	0	-1	-1	86*
CCC(CO)NCc1ccc(OCC(=O)Nc2cccc(C(F)(F)F)c2)c(OC)c1 (stereo not drawn)	58*	98	-5	-1	-2	-11	-14	MPTP swell DR=17*;MPTP cs DR=>80
COc1ccc(CCNC(=O)C2CCN(Cc3nc(-c4ccccc4C)oc3C)CC2)cc1OC	82*	105	-5	1	-8	-3	10	MPTP swell DR=9.7*;MPTP cs DR=23*
N#C/C(=C(/O)c1ccc(F)cc1)c1nc2ccccc2s1	78*	91	1	0	4	3	96*
COc1cccc(Cn2cc(COC(=O)NCCc3c[nH]c4ccccc34)nn2)c1	/	/	-5	1	4	4	/
N#C/C(=C\Nc1ccccc1O)c1nc2ccccc2o1	77*	84	6	-1	24	1	78*
O=C(NCc1cccc(C(F)(F)F)c1)c1cc(Cl)cc(Cl)c1	100*	100	-21	-5	2	-55	88*
CC(NC(=O)/C=C/c1ccc(Br)cc1)c1ccc(Cl)cc1 (stereo not drawn)	78*	90	3	0	0	5	84*
CCc1ccccc1NC(=S)NCCSc1ccc(Cl)cc1	94*	/	-1	0	-1	8	94*
CC(NCCC(c1ccccc1)c1ccccc1)c1ccccc1 (stereo not drawn)	94*	112	-5	0	5	-8	-2
Cc1nn(-c2ccccc2)c2sc(C(=O)O)cc12	0	/	-6	0	4	-26	/
COc1ccc(Cn2nnnc2CN(Cc2cc3cccc(C)c3[nH]c2=O)C2CCCC2)cc1	1	97	-1	-1	-1	-5	/
SMILES	MPTP block	DSG3 Ab inh	ADAM17 inh	KLK7 zymogen act	rCAG RNA binder	ADAM10 inh	Rh123 counter	others
Cc1cccc(-n2ncc3c2CCCC3NC(=O)c2ccncc2)c1C (stereo not drawn)	86*	101	3	0	0	7	90*
O=C(Nc1ccc(F)cc1F)C1CCCN1S(=O)(=O)c1cccnc1 (stereo not drawn)	/	/	-2	0	2	-12	/
COc1ccc(NC(=O)Cn2nnc(-c3ccccc3NS(=O)(=O)c3ccccc3)n2)cc1	77*	127	/	/	/	/	75*
O=C(Nc1ccc2c(c1)OCO2)Nc1ccc(Cl)cc1Cl	83*	/	-1	0	4	3	94*
c1coc(CN(Cc2ccco2)c2ncnc3c2oc2ccccc23)c1	83*	97	/	/	/	/	67*
CC(C)N1CCc2c(sc(NC(=O)c3cc(-c4cccs4)nc4ccccc34)c2C(N)=O)C1	83*	120	/	/	/	/	-29
CCCCc1c(-c2ccccc2OC)ncn1C(C)c1ccc(Cl)cc1 (stereo not drawn)	/	/	-3	0	0	-2	/
C[C@H](CO)N1C[C@H](C)[C@@H](CN(C)S(C)(=O)=O)OCc2cn(nn2)CCCC1=O	/	/	2	0	1	-6	/
O=C(N[C@H](C(=O)N1CCC[C@H]1C(=O)NC1CCCC1)C1CCCCC1)c1ccccc1	/	/	-3	0	0	-4	/
CC(=O)c1ccc(OCc2cc(C(=O)N3CCC(c4ccncc4)CC3)no2)cc1	96*	111	-6	0	-5	4	87*
Nc1c2c(=O)oc(-c3ccccc3)cc2nn1-c1ccccc1	1	102	-43	-1	9	-147	/
C[C@@H]1CC=C[C@@H]2[C@H]1C(=O)N(Cc1ccccc1)[C@H]2c1cccc(C#Cc2ccccc2)c1	0	96	-6	0	12	-12	/
Cc1cc(C)c(N2CCN(S(=O)(=O)N3CCCCCC3)CC2)c(C)c1	79*	144	0	0	-3	4	13	MPTP swell DR=i;MPTP cs DR=17*
COc1ccc(CN2CCC(C(=O)Nc3ccc(Oc4cccnc4)cc3)CC2)c(C)c1C	83*	107	1	0	-6	0	91*
Cc1cc(C)nc(/N=C(\N)Nc2cccc(OCc3ccccc3)c2)n1	83*	104	1	0	21	-2	64*
COc1ccc(CNC(=O)Nc2cccc(Cl)c2)cc1	0	103	/	/	/	/	/
